High-throughput results deposited in PubChem by National Center for Advancing Translational Sciences (NCATS).
BAZ2B block = blocks human BAZ2B. 360,000 tested, 4.4% active. Potency, µM (top dose mostly 114 µM), without a hit: top-dose activity change, negative = inhibition, usual class: inhibitors. AlphaScreen BAZ2B-H3K14Ac peptide displacement. Q9UIF8; also: % is scaled to controls: 0 for no effect and ±100 for the full control effect; nearly all actives have a fitted effect of over 60% in size
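Inhibition is scored as reduced AlphaScreen emission. The BAZ2B/b-H3(5-23)K14Ac complex (50 nM each) in PBS pH 7.4, 0.01% Tween-20 meets compound (up to 110 uM) for 30 min at RT before bead addition.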
G9a block = inhibitors of human histone lysine methyltransferase G9a; Q96KQ7; G9a H3K9 monomethylation, AlphaScreen, 2 h; Potency, µM (titrated, usually from 102 µM), for the others: top-dose activity, negative = inhibition, most hits filed as inhibitors; 350,000 tested, 8.8% active; also: % is scaled to controls: 0 for no effect and ±100 for the full control effect; nearly all actives have a fitted effect of over 75% in size
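Compounds were preincubated with 20 nM G9a for 15 min, after which biotinylated H3K9 peptide (500 nM) and SAM (20 uM) started a 2 h room-temperature reaction. Monomethylated product was quantified by antibody-based AlphaScreen chemiluminescence.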
JMJD2A Tudor = inhibitors of human JMJD2A Tudor domain; O75164; AlphaScreen JMJD2A-Tudor / H3K4me3 peptide binding; Potency, µM (titrated, usually from 114 µM), inactives show at the top dose activity change, negative = inhibition, hits mostly inhibitors; 390,000 tested, 4.4% active; AID 504339; also: % is scaled to controls: 0 for no effect and ±100 for the full control effect; nearly all actives have a fitted effect of over 50% in size
HP1b chromo inh = HP1-beta chromodomain-methylated histone interaction inhibition. AlphaScreen HP1-beta / biotin-H3K9me3 peptide binding. Potency, µM (doses to about 114 µM), without a hit: at the highest dose activity change, negative = inhibition, usual class: inhibitors. 390,000 tested, 0.56% active. AID 540317; also: nearly all actives have a fitted effect of over 70% in size
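HP1-beta protein (50 nM final) preincubated 30 min at room temperature with biotinylated H3(1-18)K9me3 peptide (50 nM) in PBS pH 7.4, 0.01% Tween-20, then compound added for 30 min. AlphaScreen streptavidin donor/nickel chelate acceptor beads (10 ug/mL final), 30 min dark, luminescence read.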
Sfp inh = blocks B. subtilis Sfp PPTase activity. 310,000 tested, 3.5% active. Biochemical Sfp PPTase activity, qHTS. AID 1490. Potency, µM, inactives show largest response in the series, negative = inhibition, usual class: inhibitors. Q9F4F7;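 also: the enzyme is Sfp with the accession as filed and its product quenches rhodamine fluorescence; 0% = enzyme reaction without inhibitor and -100% = no enzyme wells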
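Step 1, compound plus 15 nM Sfp-PPTase, 15 min, room temperature. Step 2, add rhodamine-CoA (5 uM) and BHQ-2-YbbR (12.5 uM). Step 3, read 525/598 nm fluorescence at 0 and 30 min.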
PLK1 PBD inh = blocks phosphopeptide binding to human PLK1 polo-box domain; Potency, µM, for the others: max response, negative = inhibition, actives largely listed as inhibitors; Plk1 PBD binding of FITC phosphopeptide, fluorescence polarization; AID 720504; P53350; 360,000 tested, 2.8% active; also: series mostly up to about 57 µM; % is scaled to controls: 0 for no effect and ±100 for the full control effect; nearly all actives have a fitted effect of over 65% in size
Target sequence (P53350 whole entry, looked up, the tested form may be a part): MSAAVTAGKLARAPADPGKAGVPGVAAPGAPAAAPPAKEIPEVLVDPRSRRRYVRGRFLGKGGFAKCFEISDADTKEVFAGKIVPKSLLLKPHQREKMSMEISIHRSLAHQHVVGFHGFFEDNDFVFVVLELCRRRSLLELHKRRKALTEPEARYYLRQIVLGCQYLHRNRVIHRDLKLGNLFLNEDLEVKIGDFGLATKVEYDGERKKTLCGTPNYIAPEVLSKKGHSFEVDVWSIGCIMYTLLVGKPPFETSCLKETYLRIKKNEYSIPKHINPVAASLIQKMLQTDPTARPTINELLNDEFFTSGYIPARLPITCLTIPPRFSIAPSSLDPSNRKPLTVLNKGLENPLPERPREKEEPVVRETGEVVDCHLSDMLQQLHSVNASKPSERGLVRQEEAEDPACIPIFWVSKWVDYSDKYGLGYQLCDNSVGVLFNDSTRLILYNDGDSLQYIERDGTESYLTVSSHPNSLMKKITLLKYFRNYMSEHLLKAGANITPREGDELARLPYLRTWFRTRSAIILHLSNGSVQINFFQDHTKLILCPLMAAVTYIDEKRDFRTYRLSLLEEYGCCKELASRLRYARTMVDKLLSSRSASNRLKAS
The depositor's hits bear a star; ? = inconclusive; nt = not tested or not shown; ! = not confirmed by another sample; [ ] = remark or other dose. Shown are actives, neighbours in structure and some others; about 12% of the full set was active somewhere. Calls follow the shape of the dose curve; as a rule, active = well fitted curve in the direction sought with a large enough effect; inconclusive = small, poorly fitted or top-dose-only effect, or another doubt; inactive = no such curve, though single readings can be large; an effect the other way counts as inactive or inconclusive. Potency is read from the fitted curve at half-maximal effect.

SMILES | BAZ2B block | G9a block | JMJD2A Tudor | HP1b chromo inh | Sfp inh | PLK1 PBD inh
CCCN1C(=O)/C(=C/c2c(NCCCOCC)nc3c(C)cccn3c2=O)SC1=S | 6% | -37%[59 µM] | -4% | 32% | -5% | 13%
CN(C)CCCN(C(=O)c1ccc(S(=O)(=O)N(C)C2CCCCC2)cc1)c1nc2ccc(F)cc2s1 | ? | 45µM* | ? | -10% | -20% | -6%
COc1ccccc1OCC#CCn1ccnc1 | 18µM* | 3.2µM* | 5.6µM* | ? | -18% | -28%
CC(C)(C)NC(=O)NC(=O)CN1CCN(S(=O)(=O)c2ccc3c(c2)CCCC3)CC1 | -17% | 45µM* | -20% | 12% | nt | 0%
O=C1c2ccccc2NC(c2cc(Cl)cc(Cl)c2O)N1Cc1cccnc1 (stereo not given) | ? | 79µM* | -25% | 35% | -3% | -14%
CCCCC1C(=O)N(c2ccccc2)N(c2ccccc2)C1=O | -37% | 10µM*! | -15% | 52% | ? | -20%
Cc1oc2ncn(CC(C)C)c(=O)c2c1C(=O)N(Cc1ccccc1)C(C)C | 8%[57.1 µM] | -24%[59 µM] | -7% | 14% | nt | nt
CCCc1[nH]nc2c1C(c1ccccc1OC)C(C#N)=C(N)O2 (stereo not given) | -33% | ? | 6%[57.1 µM] | 29% | -2% | ?
CC(NCc1cccs1)C(=O)NC1CCCCC1 (stereo not given) | 40µM* | ? | 20µM* | ? | ? | -4%
CC(C)=NNC1=NC(C)(C)Cc2ccccc21 | -15% | nt | -6% | 25% | 5% | 1%
COc1ccc(CN2CCN(C(=O)CC(C)C)CC2)cc1 | ? | nt | 7.9µM* | ? | -34% | -10%
CC(C)(C)NC(=O)C1CCN(C(=O)c2ccco2)CC1 | -1% | 8% | 1% | 52% | 4% | -2%
COC(=O)CC1Oc2ccc(F)cc2-n2cc(-c3ccc(Cl)cc3)nc21 (stereo not given) | -28% | -2%[59 µM] | -15% | 0% | nt | nt
CN(C(=O)c1ccno1)c1nnc(-c2ccccn2)s1 | 50µM* | ? | ? | 49% | 17% | -5%
CC1CCN(C(c2ccc(N(C)C)cc2)c2nnnn2C(C)(C)C)CC1 (stereo not given) | 50µM* | ? | 56µM* | ? | 20µM* | -3%
COc1ccccc1-c1nnc(SCc2ccccn2)n1C | 5% | 20%[12.7 µM] | -1% | 5% | -13% | -8%
Cc1cc(O)c2c(c1)C(=O)[C@@]13Oc4c5c(c(O)c6c(O)cc(C)cc46)C(=O)C[C@H](O)[C@H]5[C@@H]1[C@@H](O)CC(=O)C3=C2O | nt | nt | 16µM* | -20% | nt | 3.4µM*
CCOC(=O)C1CCCc2c1[nH]c1c(C(=O)O)cccc21 (stereo not given) | -5% | -5%[59 µM] | -14% | 15% | 10% | -4%
COc1cc(C2C(C(C)=O)=C(O)C(=O)N2CCN2CCOCC2)ccc1O (stereo not given) | -4% | 50µM* | -22% | 19% | -2% | -7%
COc1cccc(OCC(O)CN2CCN(c3ccc(F)cc3)CC2)c1 (stereo not given) | ? | -9%[2.33 µM] | -20% | 22% | -3% | 4%
COc1cc(C2N(c3cc(C)on3)C(=O)C3CCCN32)cc(OC)c1OC (stereo not given) | 4% | -13%[59 µM] | ? | -1% | 14% | 0%
Cn1c(-c2sccc2OCc2ccc(Cl)cc2Cl)n[nH]c1=S | ? | 3.2µM* | -17%[11.4 µM] | -16% | 3% | 27µM*
Cc1cccc(C(=O)N2CCc3cc(CNS(=O)(=O)c4ccc(F)c(Cl)c4)ccc32)c1 | 4% | 6%[59 µM] | 4% | 35%[57 µM] | nt | nt
O=S1c2ccccc2Oc2ccccc21 | nt | nt | -14% | -17% | nt | -13%
CC(C)C(Cl)=NOC(=O)Nc1ccc(S(N)(=O)=O)cc1 | nt | nt | -8% | -29% | nt | 8.4µM*
SMILES | BAZ2B block | G9a block | JMJD2A Tudor | HP1b chromo inh | Sfp inh | PLK1 PBD inh
Cc1nn(C)c(C)c1N1C(=O)c2cccc3c(Br)ccc(c23)C1=O | 9% | ? | -23% | 11% | ? | -11%
Cc1[nH]c2ccccc2c1/C=N/NC(=O)CNC(=O)c1ccccc1 | -2% | nt | -6% | 12% | -4% | -1%
CCN(CC)CCN1C(=O)C(O)=C(C(C)=O)C1c1ccc(OC)c(OC)c1 (stereo not given) | 0% | ? | 9% | 50% | -8% | -1%
N#CC1c2ccccc2C=CN1C(=O)c1ccccc1 (stereo not given) | 25% | 3% | -19% | 14% | 13% | -7%
COc1ccc2c(CN3CCN(c4ccccc4OC)CC3)cc(=O)oc2c1 | nt | nt | nt | nt | nt | 4%
O=C(CSC(=S)N1CCCC1)N1CCN(S(=O)(=O)c2cccc(F)c2)CC1 | -5% | -33% | ? | 33% | nt | -5%
COc1cc2c(cc1OC)CN(CC(=O)Nc1ccc(Cl)c(S(=O)(=O)N(C)C)c1)CC2 | -26% | 45µM* | nt | nt | 9% | nt
O=C(NCc1n[nH]c(=S)n1-c1cccc(C(F)(F)F)c1)c1ccco1 | 18% | 13µM* | 13µM* | 27% | -13% | -2%
Clc1cccc(Cl)c1CNC1CCCC1 | 11% | ? | -12% | 29% | -8% | 3%
O=C(O)COc1c(-c2ccco2)oc2ccccc2c1=O | -2% | 45µM* | -4% | 40% | 11% | 0%
Cc1cc(C)cc(Cn2c3ccc(NC(=O)NCc4ccccc4)cc3c(=O)n2C)c1 | nt | nt | nt | nt | nt | -21%
CCN1CCN(c2cc(C)c3cc(NC(=O)c4ccc(Br)o4)ccc3n2)CC1 | 71µM* | ? | ? | 6% | -1% | -1%
C=C[C@@]1(C)CC(=O)[C@@]2(O)[C@@]3(C)[C@@H](O)CCC(C)(C)[C@@H]3[C@H](OC(=O)CCN(C)C)[C@H](OC(C)=O)[C@@]2(C)O1 | nt | nt | nt | nt | 13% | nt
COc1cccc(CN(C(=O)c2ccco2)C2CCS(=O)(=O)C2)c1 (stereo not given) | 1% | nt | -6% | 26% | 3% | -15%
S=c1[nH]nc(Cc2n[nH]c(=S)n2-c2ccccc2)n1-c1ccccc1 | -3% | 10µM* | 8.9µM* | 40% | ? | -9%
COc1cccc(OCc2cc(=O)n3c(-c4ccccc4)csc3n2)c1 | ? | 4%[59 µM] | -33% | 12% | nt | nt
COc1cccc(C2CC(c3ccc(Br)cc3)=NN2C(=O)c2ccncc2)c1OC (stereo not given) | 32µM* | 36%[59 µM] | ? | -3% | -16% | -4%
